PostGolgi ctrl – inhibits growth of the yeast control strain. efflux-deficient yeast background strain, growth absorbance A615, 16 h. inhibition, % at 10 µM. 98,000 tested, 5% active
Cav32 inh – human Cav3.2 channel inhibition, primary screen; O95180; Cav3.2-expressing cells, Fluo-4 calcium fluorescence FDSS; stronger effect = lower value; B-score at 10 µM; 100,000 tested, 4% active;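 active = single-dose well whose peak fluorescence ratio is a statistical outlier from its plate by either plate-standardised score or position-corrected B-score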
sEH inhibitor – soluble epoxide hydrolase (human) inhibition; recombinant human sEH enzymatic activity assay; inhibition, % at 2 µM; 91,000 tested, 0.34% active; in the data active = inhibition above about 80%
Target sequence (P34913 whole entry, looked up): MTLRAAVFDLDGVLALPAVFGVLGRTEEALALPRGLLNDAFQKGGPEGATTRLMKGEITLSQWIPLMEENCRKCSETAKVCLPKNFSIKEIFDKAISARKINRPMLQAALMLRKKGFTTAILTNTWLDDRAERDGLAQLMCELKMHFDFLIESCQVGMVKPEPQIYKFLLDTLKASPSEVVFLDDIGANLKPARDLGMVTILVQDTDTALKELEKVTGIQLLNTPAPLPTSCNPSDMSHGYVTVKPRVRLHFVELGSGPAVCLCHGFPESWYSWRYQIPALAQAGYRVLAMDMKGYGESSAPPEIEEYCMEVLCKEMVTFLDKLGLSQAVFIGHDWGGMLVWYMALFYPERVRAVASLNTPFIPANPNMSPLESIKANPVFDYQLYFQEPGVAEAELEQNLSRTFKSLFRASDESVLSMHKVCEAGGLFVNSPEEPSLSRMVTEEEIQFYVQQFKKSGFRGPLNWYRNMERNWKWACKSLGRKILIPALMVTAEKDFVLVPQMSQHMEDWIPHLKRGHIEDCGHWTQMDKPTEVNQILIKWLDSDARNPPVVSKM
sEH act – soluble epoxide hydrolase (human) activation. purified human sEH enzymatic activity, activator screen. activation, % at 2 µM. 91,000 tested, 0.04% active; in the data active = activation above about 37%
PostGolgi yeast – growth inhibition of a yeast mutant, post-Golgi transport screen; inhibition, % at 10 µM; 98,000 tested, 0.9% active; post-Golgi transport phenotypic cell assay;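 also: yeast cells grown in 1536-well plates; yeast grown about 18 h at 30C before absorbance read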
An asterisk follows results filed as active. Sampled rows, rich in hits. Any-hit rate of the full collection: about 7.8%. Rule as the data show it, unless noted: active = inhibition above about 30%; inactive = the rest.

CCCc1ccc(OCC(O)CN2CCN(c3ccccc3)CC2)cc1 (stereo not given) was read as PostGolgi ctrl 85.4*, Cav32 inh -2.51, sEH inhibitor 1.2, sEH act -1.6 and PostGolgi yeast 72.5*.
Screening CCN(CC)S(=O)(=O)c1ccc(C)c(C)c1 returned PostGolgi ctrl 20.9, Cav32 inh 0.0549, sEH inhibitor -4.8, sEH act 3.8 and PostGolgi yeast 1.5.
`O=C(c1ccco1)N1CCN(C(=O)c2cnn3c2NC(c2cccs2)CC3C(F)(F)F)CC1` (stereo not given) gave PostGolgi ctrl 9.6, Cav32 inh 0.389, sEH inhibitor 1.3, sEH act -6.5 and PostGolgi yeast 13.5.
N#CC(C(=O)NC1CC1)c1nc2ccccc2nc1N1CCN(C/C=C/c2ccccc2)CC1 (stereo not given) was read as PostGolgi ctrl 20.9, Cav32 inh -11.3*, sEH inhibitor 5.8, sEH act -3.1 and PostGolgi yeast 1.9.
For N#CC1=C(N)NC(SCc2ccc(Cl)cc2)=C(C#N)C12CCCCC2 the results were PostGolgi ctrl 18.5, Cav32 inh -4.11*, sEH inhibitor 42.2, sEH act -40.1 and PostGolgi yeast 47.7*.
Screening CCCCN=c1scc(-c2ccc3c(c2)NC(=O)CO3)n1N=C1CCCC1 returned PostGolgi ctrl 64.5*, Cav32 inh 0.317, sEH inhibitor 1.5, sEH act 1.6 and PostGolgi yeast 3.1.
Screening COc1ccccc1NC(=O)CN1CCN(c2ccccc2F)CC1 returned PostGolgi ctrl 9.8, Cav32 inh -0.9, sEH inhibitor -8.1, sEH act 8.4 and PostGolgi yeast -3.4.
Screening Cc1cc(Cl)ccc1NC(=S)NCCC(c1ccccc1)c1ccccc1 returned PostGolgi ctrl 13.8, Cav32 inh -3.61*, sEH inhibitor 62.7, sEH act -62.7 and PostGolgi yeast 1.4.
Screening O=C(CSc1ccccc1)N1CCN(c2ccccc2)CC1 returned PostGolgi ctrl -7.2, Cav32 inh -0.13, sEH inhibitor -10.5, sEH act 8.5 and PostGolgi yeast -1.1.
N#Cc1nc(-c2ccccc2F)oc1NCCc1ccccc1 was read as PostGolgi ctrl 12.8, Cav32 inh -0.2, sEH inhibitor -16.2, sEH act 18.2 and PostGolgi yeast 20.1.
Screening COc1ccc(C(=O)N2CC3(CC(c4ccc(Cl)cc4)=NO3)C[C@H]2C(=O)NCC(N)=O)cc1 (stereo not given in full) returned PostGolgi ctrl 1.4, Cav32 inh 0.0642, sEH inhibitor -0.6, sEH act 1.8 and PostGolgi yeast 2.7.
Cc1cccc(N2CCN(C(=O)c3cn(C)c(=O)c4c3c3ccccc3n4C)CC2)c1C was read as PostGolgi ctrl 59.7*, sEH inhibitor -6.3, sEH act 6.6 and PostGolgi yeast 3.3.
For O=C(Nc1nc2ccccc2s1)C1CCCN1S(=O)(=O)c1ccc(Cl)cc1 (stereo not given) the results were PostGolgi ctrl 67.9*, Cav32 inh -5.29*, sEH inhibitor 2.3, sEH act -4.4 and PostGolgi yeast -0.3.
For CC(C)(C)C(=O)NC1CCN(S(=O)(=O)c2ccc(C(F)(F)F)cc2)CC1 the results were PostGolgi ctrl 19.6, Cav32 inh 0.135, sEH inhibitor -1.4, sEH act -0.5 and PostGolgi yeast 4.8.
For COc1ccc(Cc2nc(C(=O)Nc3ccccc3)cs2)cc1 the results were PostGolgi ctrl 20.4, Cav32 inh -3.78*, sEH inhibitor 13.8, sEH act -15.5 and PostGolgi yeast -5.0.
COC(=O)c1c(NC(=O)c2c(-c3ccccc3Cl)noc2C)sc2c1CCC2 was read as PostGolgi ctrl 33.5*, sEH inhibitor -1.2, sEH act -2.3 and PostGolgi yeast -0.2.
Screening COc1ccc(N2CCN(C(=O)CC(NC(N)=O)c3cccc(Oc4ccccc4)c3)CC2)cc1 (stereo not given) returned PostGolgi ctrl 12.8, Cav32 inh -5.52*, sEH inhibitor -2.2, sEH act 1.9 and PostGolgi yeast 10.2.
Screening CC(C)(C)n1nnnc1C(c1cccs1)N1CCCC2(CCCCC2)C1 (stereo not given) returned PostGolgi ctrl 5.8, Cav32 inh -3.91, sEH inhibitor -9.1, sEH act 9.1 and PostGolgi yeast -6.6.
Screening COc1ccccc1NC(=S)NCCc1c[nH]c2ccccc12 returned PostGolgi ctrl -3.9, Cav32 inh -0.746, sEH inhibitor -5.7, sEH act 4.8 and PostGolgi yeast 1.8.
`COc1cc(C2Sc3ccccc3NC3=C2C(=O)OC3)cc(OC)c1OC` (stereo not given) gave Cav32 inh -0.0585, sEH inhibitor 9.7 and sEH act -5.8.
Cc1ccc2nc(N3CCN(S(=O)(=O)c4ccc(C)c(Cl)c4)CC3)c(C#N)cc2c1 was read as PostGolgi ctrl 9.3, Cav32 inh -2.32, sEH inhibitor 10.6, sEH act -12.2 and PostGolgi yeast -3.7.
`CCOC(=O)C1CCN(C(=O)c2cccnc2Cl)CC1` gave PostGolgi ctrl 5.7, Cav32 inh 1.19, sEH inhibitor -13.5, sEH act 11.8 and PostGolgi yeast 8.8.
For CCCCc1ccc(-c2c(C#N)c(N)nc3c2CCCC3)s1 the results were PostGolgi ctrl 12.1, Cav32 inh -0.953, sEH inhibitor -11.3, sEH act 13.9 and PostGolgi yeast -1.6.
For Cc1cc(C)nc(NS(=O)(=O)c2ccc(NC(=O)c3ccc4c(c3)OCO4)cc2)n1 the results were PostGolgi ctrl 11.2, Cav32 inh 0.0454 and PostGolgi yeast 12.7.
Cc1ccc(/C=C/C(O)=C2/C(=O)N(C)C3(C)CC2c2ccccc2O3)cc1 (stereo not given) was read as PostGolgi ctrl 44.4*, Cav32 inh -2.44, sEH inhibitor -2.2, sEH act 2.9 and PostGolgi yeast 6.9.
Screening CCC(C)(C)n1nnnc1C(c1cc2ccc(OC)cc2[nH]c1=O)N1CCc2ccccc21 (stereo not given) returned PostGolgi ctrl 40.2*, Cav32 inh -3.89*, sEH inhibitor 10.3, sEH act -11.4 and PostGolgi yeast -0.8.
`Cc1ccc(NC(=O)c2ccccc2)cc1` gave PostGolgi ctrl 19.8, Cav32 inh 0.0413, sEH inhibitor 1.3, sEH act -1.9 and PostGolgi yeast 9.5.
`O=C(CN1/C(=C(/O)c2ccccc2)C(=O)c2ccccc2S1(=O)=O)c1ccccc1` gave PostGolgi ctrl 8.9, Cav32 inh -6.95*, sEH inhibitor 2.5, sEH act -7.9 and PostGolgi yeast -12.6.
Screening COc1ccc(-c2c3c(nc4sc5c(Cl)nc(C)nc5c24)CCC3)cc1 returned PostGolgi ctrl 9.9, Cav32 inh 3.68*, sEH inhibitor 13.9, sEH act -11.9 and PostGolgi yeast 7.8.
Screening c1ccc(-c2noc(CSc3nnnn3C3CCCCC3)n2)cc1 returned PostGolgi ctrl 18.4, Cav32 inh -5.67* and PostGolgi yeast 2.2.
Screening [O-]/[N+](=C/c1ccc(F)cc1)c1ccccc1 returned PostGolgi ctrl 32.7*, Cav32 inh 0.494 and PostGolgi yeast 9.8.
Cn1c(/N=C/c2cccs2)nc2ccccc21 was read as PostGolgi ctrl 8.5, Cav32 inh 2.97*, sEH inhibitor -0.8, sEH act 2.5 and PostGolgi yeast -0.7.
Screening COc1cccc(CNC(=O)C2CCN(c3cnccn3)CC2)c1 returned Cav32 inh 0.295, sEH inhibitor 5.4 and sEH act -3.9.
Oc1c(Br)cc(Br)cc1/C=N/c1nc2c(s1)CCCC2 was read as PostGolgi ctrl 8.8, Cav32 inh -5.34*, sEH inhibitor -5.0, sEH act 7.9 and PostGolgi yeast 0.2.
For CC(=O)Nc1ccc(NS(=O)(=O)c2ccc3ccccc3c2)cc1 the results were PostGolgi ctrl 4.2, Cav32 inh -0.329, sEH inhibitor -4.8, sEH act 7.1 and PostGolgi yeast -6.1.

Screens: PubChem BioAssay, several laboratories
